Here are results for 3 compounds from PubChem BioAssay AID382 (SGCOxCompounds, 2006).

Calls of active or inactive are those of the source. The rule behind the calls is not given here.

Chain of Dual specificity protein kinase CLK1 (Homo sapiens) (P49759 whole entry, looked up): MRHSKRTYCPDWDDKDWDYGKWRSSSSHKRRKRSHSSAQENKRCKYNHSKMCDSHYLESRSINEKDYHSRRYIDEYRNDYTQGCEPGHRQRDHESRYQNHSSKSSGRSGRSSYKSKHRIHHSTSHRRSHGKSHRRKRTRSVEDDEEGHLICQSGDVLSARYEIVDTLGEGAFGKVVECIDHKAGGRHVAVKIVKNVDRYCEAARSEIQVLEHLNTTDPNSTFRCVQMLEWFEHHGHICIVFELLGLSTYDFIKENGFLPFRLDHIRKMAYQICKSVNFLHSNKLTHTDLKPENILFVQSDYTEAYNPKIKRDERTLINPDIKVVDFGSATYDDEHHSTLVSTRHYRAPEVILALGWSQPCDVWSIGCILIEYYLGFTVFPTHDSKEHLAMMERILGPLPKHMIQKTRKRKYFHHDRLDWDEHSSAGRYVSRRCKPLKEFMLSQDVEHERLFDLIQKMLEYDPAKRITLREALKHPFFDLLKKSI

The assay addresses Dual specificity protein kinase CLK1 (Homo sapiens) (UniProt P49759). Put plainly: ligand-induced CLK1 melting temperature shift – biophysical, recombinant human kinase, DSF (AID 382). Conditions: Recombinant CLK1, thermal shift (DSF), at 10 µM, protein 2 µM, buffer 10 mM HEPES, pH 7.5, NaCl 150 mM, with 50 mM Arg/Glu, hits give high values.
Turning to `CC(C)(C)c1nc2c3cc[nH]c(=O)c3c3cc(F)ccc3c2[nH]1`, the Tm shift is 3.6 Celsius (active). In the case of `Cn1cc(/C=C2\C(=O)Nc3ccc(S(N)(=O)=O)cc32)c2ccccc21`, the Tm shift was 3.6 Celsius (active). For the compound `CC(O)(O)C1(O)C[C@@H]2O[C@@]1(C)n1c3ccccc3c3c4c(c5c6ccccc6n2c5c31)C(=O)NC4` (stereo partly drawn), the Tm shift was 5.1 Celsius (active).
